# Data: the supplement of paper PMC10849652
# Of roughly 7,900 targets only a part is listed; those with a hit were picked by preference. About 0.6% of all pairs of compound and target were hits.
# Compound: Cc1ccc(C(=O)N(CCCN)[C@@H](c2nc3cc(Cl)ccc3c(=O)n2Cc2ccccc2)C(C)C)cc1 [ispinesib]
# Experiment: log2 fold change, soluble protein after heating vs DMSO (PISA); higher = thermal stabilisation; K562 cells, 10 uM, 30 min; active = over 0.2 and 3.5 SD of the protein, either way, in both replicates (recomputed)
# How it was run: (§1)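 K562 cells (2×10^6 cells/mL) were treated with 10 μM compound for 30 min, and aliquots were heated for 3 min over 48°C-58°C. Pooled aliquots were extracted in PBS with 0.5% NP-40 at 4°C, and the supernatant after 21,000xg for 90 min was measured by TMTpro 16plex LC-MS/MS with channel sums equalised. Reported thermal stability, relative to control samples and from duplicates, is a log2 fold change.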
# UniProt Q70SY1, sequence (Q70SY1 whole entry, looked up): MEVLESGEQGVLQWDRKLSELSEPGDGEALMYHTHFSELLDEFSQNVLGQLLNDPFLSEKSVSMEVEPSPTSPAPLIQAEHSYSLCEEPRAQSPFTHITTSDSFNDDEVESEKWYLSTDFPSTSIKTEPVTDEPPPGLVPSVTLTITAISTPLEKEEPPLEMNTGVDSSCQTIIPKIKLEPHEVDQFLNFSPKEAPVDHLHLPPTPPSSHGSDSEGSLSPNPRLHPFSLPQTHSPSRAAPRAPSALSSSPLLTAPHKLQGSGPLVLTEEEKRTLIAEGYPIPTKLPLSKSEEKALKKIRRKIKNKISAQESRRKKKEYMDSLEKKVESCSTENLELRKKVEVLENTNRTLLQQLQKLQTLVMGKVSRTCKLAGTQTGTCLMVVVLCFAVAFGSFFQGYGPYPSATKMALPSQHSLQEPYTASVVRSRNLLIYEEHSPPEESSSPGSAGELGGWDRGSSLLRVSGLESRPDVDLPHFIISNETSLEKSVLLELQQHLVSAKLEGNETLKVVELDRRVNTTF
# UniProt P30305, sequence (P30305 whole entry, looked up): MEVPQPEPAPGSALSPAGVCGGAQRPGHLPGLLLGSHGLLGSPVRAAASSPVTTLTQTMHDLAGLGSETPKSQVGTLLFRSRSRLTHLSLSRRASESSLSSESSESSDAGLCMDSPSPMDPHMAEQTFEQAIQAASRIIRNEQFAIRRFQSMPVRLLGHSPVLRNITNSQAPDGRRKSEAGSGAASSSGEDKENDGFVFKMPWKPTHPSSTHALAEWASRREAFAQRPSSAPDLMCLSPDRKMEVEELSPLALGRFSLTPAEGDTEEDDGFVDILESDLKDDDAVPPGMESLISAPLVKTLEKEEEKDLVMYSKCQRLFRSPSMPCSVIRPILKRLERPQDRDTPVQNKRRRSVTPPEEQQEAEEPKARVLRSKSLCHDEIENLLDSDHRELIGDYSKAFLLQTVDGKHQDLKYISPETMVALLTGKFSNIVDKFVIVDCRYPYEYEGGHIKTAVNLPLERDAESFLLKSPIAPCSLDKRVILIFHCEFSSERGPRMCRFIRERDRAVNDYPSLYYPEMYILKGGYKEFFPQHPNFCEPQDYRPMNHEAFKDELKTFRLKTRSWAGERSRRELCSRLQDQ
# UniProt O75956, sequence (O75956 whole entry, looked up): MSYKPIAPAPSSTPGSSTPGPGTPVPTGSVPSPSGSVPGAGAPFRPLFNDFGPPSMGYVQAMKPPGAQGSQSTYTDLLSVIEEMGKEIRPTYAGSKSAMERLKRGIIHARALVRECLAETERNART
# UniProt Q8N4S0, sequence (Q8N4S0 whole entry, looked up): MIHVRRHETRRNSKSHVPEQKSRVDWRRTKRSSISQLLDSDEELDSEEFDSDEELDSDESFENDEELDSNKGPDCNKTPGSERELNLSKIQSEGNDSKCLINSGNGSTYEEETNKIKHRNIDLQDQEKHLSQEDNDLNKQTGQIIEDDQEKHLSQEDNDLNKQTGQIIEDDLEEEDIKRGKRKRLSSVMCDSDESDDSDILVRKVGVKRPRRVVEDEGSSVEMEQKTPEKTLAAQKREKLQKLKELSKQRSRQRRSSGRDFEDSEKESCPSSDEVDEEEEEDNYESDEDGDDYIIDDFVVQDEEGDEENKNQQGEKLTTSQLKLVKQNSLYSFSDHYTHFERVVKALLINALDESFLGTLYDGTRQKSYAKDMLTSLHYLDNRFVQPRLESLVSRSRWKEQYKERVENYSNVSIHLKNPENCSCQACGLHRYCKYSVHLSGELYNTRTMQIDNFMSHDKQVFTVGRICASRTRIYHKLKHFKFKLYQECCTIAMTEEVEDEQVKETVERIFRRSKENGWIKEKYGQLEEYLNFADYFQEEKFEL
# UniProt P30281, sequence (P30281 whole entry, looked up): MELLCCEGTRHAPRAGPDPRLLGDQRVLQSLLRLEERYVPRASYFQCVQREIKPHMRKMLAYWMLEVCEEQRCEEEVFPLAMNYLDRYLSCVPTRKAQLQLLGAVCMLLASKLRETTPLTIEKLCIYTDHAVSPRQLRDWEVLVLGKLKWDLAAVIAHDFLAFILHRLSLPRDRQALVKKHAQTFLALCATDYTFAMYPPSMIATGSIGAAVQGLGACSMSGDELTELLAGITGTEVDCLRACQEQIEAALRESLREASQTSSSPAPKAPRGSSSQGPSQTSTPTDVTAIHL
# UniProt Q13286, sequence (Q13286 whole entry, looked up): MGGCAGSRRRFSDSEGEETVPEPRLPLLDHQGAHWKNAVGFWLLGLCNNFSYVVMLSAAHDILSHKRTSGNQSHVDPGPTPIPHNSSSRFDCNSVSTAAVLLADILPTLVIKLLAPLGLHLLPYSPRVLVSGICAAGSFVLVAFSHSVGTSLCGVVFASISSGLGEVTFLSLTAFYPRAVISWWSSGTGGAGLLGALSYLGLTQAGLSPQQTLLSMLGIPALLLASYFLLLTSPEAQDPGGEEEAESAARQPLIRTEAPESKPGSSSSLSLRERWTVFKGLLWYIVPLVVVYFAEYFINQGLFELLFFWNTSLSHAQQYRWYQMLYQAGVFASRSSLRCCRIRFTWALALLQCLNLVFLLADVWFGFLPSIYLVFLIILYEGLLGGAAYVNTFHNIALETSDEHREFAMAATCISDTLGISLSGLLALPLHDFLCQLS
# UniProt Q9UBY8, sequence (Q9UBY8 whole entry, looked up): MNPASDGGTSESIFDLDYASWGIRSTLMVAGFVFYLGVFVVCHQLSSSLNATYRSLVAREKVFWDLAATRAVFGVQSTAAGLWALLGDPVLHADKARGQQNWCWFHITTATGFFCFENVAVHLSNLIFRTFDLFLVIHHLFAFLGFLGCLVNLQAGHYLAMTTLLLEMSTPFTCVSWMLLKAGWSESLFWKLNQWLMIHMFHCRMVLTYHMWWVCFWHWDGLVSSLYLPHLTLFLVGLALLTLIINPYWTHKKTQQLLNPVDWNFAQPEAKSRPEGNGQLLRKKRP
# UniProt P51795, sequence (P51795 whole entry, looked up): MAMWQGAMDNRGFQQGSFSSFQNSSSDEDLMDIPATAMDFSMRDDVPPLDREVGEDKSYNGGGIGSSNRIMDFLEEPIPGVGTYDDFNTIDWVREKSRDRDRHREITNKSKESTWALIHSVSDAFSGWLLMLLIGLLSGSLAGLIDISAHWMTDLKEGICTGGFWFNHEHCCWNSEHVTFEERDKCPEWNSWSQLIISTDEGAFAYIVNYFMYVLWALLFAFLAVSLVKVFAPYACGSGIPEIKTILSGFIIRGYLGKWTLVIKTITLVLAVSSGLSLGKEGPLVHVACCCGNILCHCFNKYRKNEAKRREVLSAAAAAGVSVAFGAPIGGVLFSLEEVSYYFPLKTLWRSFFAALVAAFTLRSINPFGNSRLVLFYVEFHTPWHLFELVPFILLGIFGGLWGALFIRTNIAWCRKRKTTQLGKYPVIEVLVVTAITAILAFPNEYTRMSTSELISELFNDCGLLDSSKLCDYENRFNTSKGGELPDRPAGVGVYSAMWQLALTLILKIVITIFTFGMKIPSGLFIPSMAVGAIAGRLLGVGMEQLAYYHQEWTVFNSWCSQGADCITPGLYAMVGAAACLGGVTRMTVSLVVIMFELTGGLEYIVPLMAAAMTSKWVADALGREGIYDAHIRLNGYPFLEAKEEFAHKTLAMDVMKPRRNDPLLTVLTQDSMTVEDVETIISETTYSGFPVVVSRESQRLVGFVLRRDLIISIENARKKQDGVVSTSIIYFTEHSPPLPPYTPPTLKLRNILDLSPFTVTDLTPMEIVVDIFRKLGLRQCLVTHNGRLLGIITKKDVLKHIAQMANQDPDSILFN
# UniProt Q9UHN6, sequence (Q9UHN6 whole entry, looked up): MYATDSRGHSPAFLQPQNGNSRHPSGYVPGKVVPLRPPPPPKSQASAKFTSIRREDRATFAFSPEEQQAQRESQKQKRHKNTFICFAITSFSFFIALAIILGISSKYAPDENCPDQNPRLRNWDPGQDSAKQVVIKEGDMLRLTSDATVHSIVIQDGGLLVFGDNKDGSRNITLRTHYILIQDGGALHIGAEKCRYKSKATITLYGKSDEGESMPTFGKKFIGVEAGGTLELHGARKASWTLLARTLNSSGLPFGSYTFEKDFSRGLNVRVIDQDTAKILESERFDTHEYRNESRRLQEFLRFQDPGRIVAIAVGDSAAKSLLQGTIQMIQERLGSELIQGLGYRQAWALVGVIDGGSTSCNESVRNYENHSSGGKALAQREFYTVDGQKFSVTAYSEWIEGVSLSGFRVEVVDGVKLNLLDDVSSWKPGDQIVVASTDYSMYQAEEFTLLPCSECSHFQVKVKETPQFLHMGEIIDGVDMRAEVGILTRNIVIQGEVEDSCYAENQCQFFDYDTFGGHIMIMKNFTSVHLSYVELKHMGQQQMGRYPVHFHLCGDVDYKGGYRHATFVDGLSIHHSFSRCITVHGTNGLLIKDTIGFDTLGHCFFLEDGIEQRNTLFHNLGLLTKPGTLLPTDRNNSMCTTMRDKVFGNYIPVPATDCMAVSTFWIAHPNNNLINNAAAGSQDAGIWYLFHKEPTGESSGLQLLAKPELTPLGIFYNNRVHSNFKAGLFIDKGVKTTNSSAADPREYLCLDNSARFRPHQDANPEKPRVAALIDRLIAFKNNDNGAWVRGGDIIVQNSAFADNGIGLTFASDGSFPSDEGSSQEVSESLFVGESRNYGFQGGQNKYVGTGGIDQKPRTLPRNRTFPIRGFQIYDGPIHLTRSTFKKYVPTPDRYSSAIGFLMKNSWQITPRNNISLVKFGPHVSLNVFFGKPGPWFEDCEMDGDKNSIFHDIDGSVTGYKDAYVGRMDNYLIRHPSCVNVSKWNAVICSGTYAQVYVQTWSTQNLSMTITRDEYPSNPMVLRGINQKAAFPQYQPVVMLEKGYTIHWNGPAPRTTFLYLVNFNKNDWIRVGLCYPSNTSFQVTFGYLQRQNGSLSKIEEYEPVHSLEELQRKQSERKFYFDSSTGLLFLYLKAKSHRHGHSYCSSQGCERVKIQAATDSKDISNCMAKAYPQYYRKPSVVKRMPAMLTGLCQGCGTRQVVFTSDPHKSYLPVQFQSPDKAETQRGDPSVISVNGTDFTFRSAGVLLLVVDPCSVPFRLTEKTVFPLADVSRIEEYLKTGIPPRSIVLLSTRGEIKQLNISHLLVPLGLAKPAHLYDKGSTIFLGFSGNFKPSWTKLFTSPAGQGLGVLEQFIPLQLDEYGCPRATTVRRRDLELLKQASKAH
row,Target,log2 fold change
1,CARD9 (UniProt Q9H257),-0.398 (inactive)
2,CCNDBP1 (UniProt O95273),-0.029 (inactive)
3,CORO2A (UniProt Q92828),-0.046 (inactive)
4,CLN3 (UniProt Q13286),-0.307 (inactive)
5,CLASP2 (UniProt O75122),-0.007 (inactive)
6,CCDC82 (UniProt Q8N4S0),-0.026 (inactive)
7,CEBPZOS (UniProt A8MTT3),0.016 (inactive)
8,CNRIP1 (UniProt Q96F85),-0.147 (inactive)
9,CREB3L2 (UniProt Q70SY1),-0.342 (inactive)
10,CEMIP2 (UniProt Q9UHN6),-0.148 (inactive)
11,CLN8 (UniProt Q9UBY8),-0.15 (inactive)
12,CCND3 (UniProt P30281),-0.116 (inactive)
13,"CCDC187, A0A1W2PQX5",0.274 (inactive)
14,CLCN5 isoform 2 (UniProt P51795),-0.419 (active)
15,CNOT4 isoform 9 (UniProt O95628),-0.102 (inactive)
16,CFAP58 (UniProt Q5T655),-0.165 (inactive)
17,CDK2AP2 (UniProt O75956),-0.011 (inactive)
18,CRTC3 (UniProt Q6UUV7),0.129 (inactive)
19,CDC25B isoform 4 (UniProt P30305),0.019 (inactive)
20,CCNT2 (UniProt O60583),-0.147 (inactive)

# Compound: Cc1ccc(NC(=O)c2ccc(CN3CC[C@H](N(C)C)C3)c(C(F)(F)F)c2)cc1Nc1nccc(-c2cncnc2)n1 [bafetinib]
# Experiment: as above
# How it was run: as §1
row,Target,log2 fold change
1,CCNDBP1 (UniProt O95273),0.059 (inactive)
2,CORO2A (UniProt Q92828),0.021 (inactive)
3,CLN3 (UniProt Q13286),-0.099 (inactive)
4,CD68 (UniProt P34810),-0.091 (inactive)
5,CLASP2 (UniProt O75122),-0.098 (inactive)
6,CRMP1 isoform 2 (UniProt Q14194),-0.024 (inactive)
7,CCDC82 (UniProt Q8N4S0),-0.091 (inactive)
8,CEBPZOS (UniProt A8MTT3),0.066 (inactive)
9,CREB3L2 (UniProt Q70SY1),0.01 (inactive)
10,CEMIP2 (UniProt Q9UHN6),-0.018 (inactive)
11,CLN8 (UniProt Q9UBY8),-0.209 (inactive)
12,CCND3 (UniProt P30281),0.07 (inactive)
13,CKS2 (UniProt P33552),-0.021 (inactive)
14,CNOT4 isoform 9 (UniProt O95628),0.081 (inactive)
15,CLPTM1L (UniProt G5E9Z2),0.156 (inactive)
16,CDK2AP2 (UniProt O75956),0 (inactive)
17,CA1 (UniProt E5RIF9),-0.042 (inactive)
18,CLINT1 (UniProt Q14677),-0.053 (inactive)
19,CASP7 isoform 3 (UniProt P55210),-1.01 (active)
20,CFAP47 (UniProt Q6ZTR5),0.034 (inactive)
21,CRTC3 (UniProt Q6UUV7),-0.018 (inactive)
22,CSNK1A1 isoform 3 (UniProt P48729),0.224 (inactive)
23,CDC25B isoform 4 (UniProt P30305),0.081 (inactive)
24,CS (UniProt F8VU34),0.044 (inactive)

# Compound: Cc1cccc(CC(=O)N2CCc3c2ccc(-c2cn(C)c4ncnc(N)c24)c3F)n1
# Experiment: as above
# How it was run: as §1
row,Target,log2 fold change
1,CCNDBP1 (UniProt O95273),-0.017 (inactive)
2,CORO2A (UniProt Q92828),0.015 (inactive)
3,CRMP1 isoform 2 (UniProt Q14194),-0.035 (inactive)
4,CNN1 (UniProt P51911),0.22 (inactive)
5,CEBPZOS (UniProt A8MTT3),0.014 (inactive)
6,COMMD3-BMI1 (UniProt R4GMX3),-0.032 (inactive)
7,CEMIP2 (UniProt Q9UHN6),0.002 (inactive)
8,CLN8 (UniProt Q9UBY8),-0.662 (active)
9,CCND3 (UniProt P30281),-0.016 (inactive)
10,CKS2 (UniProt P33552),0.048 (inactive)
11,"CCDC187, A0A1W2PQX5",-0.106 (inactive)
12,CLCN5 isoform 2 (UniProt P51795),0.048 (inactive)
13,CNOT4 isoform 9 (UniProt O95628),0.067 (inactive)
14,CLPTM1L (UniProt G5E9Z2),0.176 (inactive)
15,CFAP58 (UniProt Q5T655),0.009 (inactive)
16,CASP7 isoform 3 (UniProt P55210),-0.401 (inactive)
17,CDC25B isoform 4 (UniProt P30305),-0.022 (inactive)
18,CCNT2 (UniProt O60583),-0.117 (inactive)

# Compound: Cc1cn(-c2cc(NC(=O)c3ccc(C)c(Nc4nccc(-c5cccnc5)n4)c3)cc(C(F)(F)F)c2)cn1 [nilotinib]
# Experiment: as above
# How it was run: as §1
row,Target,log2 fold change
1,CCNDBP1 (UniProt O95273),-0.19 (inactive)
2,CORO2A (UniProt Q92828),-0.047 (inactive)
3,CLN3 (UniProt Q13286),-0.016 (inactive)
4,CLASP2 (UniProt O75122),0.014 (inactive)
5,CRMP1 isoform 2 (UniProt Q14194),-0.012 (inactive)
6,CCDC82 (UniProt Q8N4S0),0.018 (inactive)
7,CNN1 (UniProt P51911),0.008 (inactive)
8,CEBPZOS (UniProt A8MTT3),0.039 (inactive)
9,CNRIP1 (UniProt Q96F85),-0.066 (inactive)
10,COMMD3-BMI1 (UniProt R4GMX3),-0.109 (inactive)
11,CREB3L2 (UniProt Q70SY1),0.091 (inactive)
12,CEMIP2 (UniProt Q9UHN6),0.069 (inactive)
13,CLN8 (UniProt Q9UBY8),0.051 (inactive)
14,CKS2 (UniProt P33552),-0.008 (inactive)
15,"CCDC187, A0A1W2PQX5",0.318 (inactive)
16,CLCN5 isoform 2 (UniProt P51795),-0.176 (inactive)
17,CNOT4 isoform 9 (UniProt O95628),0.094 (inactive)
18,CLPTM1L (UniProt G5E9Z2),-0.22 (inactive)
19,CDK2AP2 (UniProt O75956),0.04 (inactive)
20,CLINT1 (UniProt Q14677),0.065 (inactive)
21,CASP7 isoform 3 (UniProt P55210),0.145 (inactive)
22,CDC25B isoform 4 (UniProt P30305),-0.513 (active)
23,CCNT2 (UniProt O60583),0.105 (inactive)
